# Source: PubChem BioAssay AID489017 (The Scripps Research Institute Molecular Screening Center, 2010)
# Unmarked numbers belong to inactive results. How the calls were made is not given here.
# System: Phorbol Ester
# Assay: receptor, enzyme and CYP inhibition profiling – biochemical, Ricerca HitProfilingScreen, CYP450, selectivity assay for S1P4 antagonist project, profiling panel (AID 489017)
# Details: Ricerca receptor/enzyme binding panel plus CYP450, at 10 µM, stronger effect = higher value
compound,measurement,value
CCc1cccc(CC)c1NC(=O)c1ccc(-c2cc(Cl)ccc2Cl)o1,inhibition,-12%
